Laboratory results published in PubChem BioAssay (Tox21).
Inconclusive results are not listed. Active and inactive are the calls of the source. Unless noted, calls follow the shape of the dose curve; as a rule, active = well fitted curve in the direction sought with a large enough effect in the repeat runs; inconclusive = weak or mixed curves; inactive = no such curve, though single readings can be large; an effect the other way counts as inactive or inconclusive.

What was measured:
[1] = qHTS assay to identify small molecule antagonists of the vitamin D receptor (VDR) signaling pathway - cell viability counter screen (AID 743225); also: % is scaled to controls: 0 for no effect and ±100 for the full control effect; nearly all actives have a fitted effect of over 50% in size
Outline: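 Same-well multiplex: following 16 h treatment of HEK 293T cells carrying a UAS-driven beta-lactamase reporter with compound and agonist (3 nM final), and a 2 h FRET substrate step, CellTiter-Glo was added and luminescence read after 30 min.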

[2] = qHTS assay to identify small molecule agonists of the NFkB signaling pathway - cell viability counter screen (AID 1159515; calls by dose curve; also: series mostly up to about 61 µM; % is scaled to controls: 0 for no effect and ±100 for the full control effect; nearly all actives have a fitted effect of over 55% in size)
Outline: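 Parallel cytotoxicity counter screen in ME-180 cells carrying an NFkB-response-element beta-lactamase reporter, 2,000 cells/well. Compound exposure lasted 5 hr at 37 C, 5% CO2. Cell viability was quantified by CellTiter-Glo luminescence.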

[3] = qHTS assay to identify small molecule agonists of the endoplasmic reticulum stress response signaling pathway (AID 1159516; active = well fitted activation curve with a large enough effect in the signal ratio in the repeat runs, not every such curve was filed as active; the % refers to the signal ratio; also: % is scaled to controls: 0 for no effect and ±100 for the full control effect)
Outline: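 Using a HeLa line with an ESRE-driven beta-lactamase gene, agonist activity was measured by FRET substrate fluorescence (460 and 530 nm emission) after cells were treated with compounds for 5 hr at 37 C and 5% CO2.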

[4] = qHTS assay to identify small molecule agonists of the endoplasmic reticulum stress response signaling pathway - cell viability counter screen (AID 1159517; calls by dose curve;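 also: HeLa cells carrying an ER stress response element beta-lactamase reporter; series mostly up to about 61 µM; % is scaled to controls: 0 for no effect and ±100 for the full control effect; nearly all actives have a fitted effect of over 50% in size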)
Outline: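 ESRE-bla HeLa cells (1,500/well) were plated overnight at 37 C and exposed to compounds for 5 hr. After the 2 hr beta-lactamase substrate read, CellTiter-Glo went into the same wells, and luminescence was read after 30 min at room temperature.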

[5] = target: Nuclear receptor ROR-gamma (Homo sapiens) (UniProt P51449); experiment: qHTS assay to identify small molecule antagonists of the retinoid-related orphan receptor gamma (ROR-gamma) signaling pathway (AID 1159521;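 also: CHO cells with doxycycline inducible ROR-gamma driving an RORE luciferase reporter; top concentration of the series differs between compounds; % is scaled to controls: 0 for no effect and ±100 for the full control effect; nearly all actives have a fitted effect of over 50% in size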)
Outline: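 Inducible-expression reporter assay: doxycycline (1 uM final) switched on RORγ in CHO cells bearing a ROR response element-luciferase construct, with test compounds present from 2 h beforehand. Decreased luminescence after 16 h defined antagonist activity.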

[6] = qHTS assay to identify small molecule agonists of the AP-1 signaling pathway - cell viability counter screen (AID 1159525; calls by dose curve; also: nearly all actives have a fitted effect of over 55% in size)
Outline: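 Intracellular ATP by Cell Titer Glo luminescence (30 min, RT) in the same ME-180 AP-1-bla wells after the 5 h compound exposure at 37 °C. Normalised to tetra n-octyl ammonium bromide and DMSO controls.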

[7] = qHTS assay to identify small molecule agonists of the AP-1 signaling pathway (AID 1159526; calls by dose curve; also: % is scaled to controls: 0 for no effect and ±100 for the full control effect)
[8] = target: Retinoic acid receptor RXR-alpha (Homo sapiens) (UniProt P19793); experiment: qHTS assay to identify small molecule agonists of the RXR signaling pathway (AID 1159527; calls by dose curve; also: % is scaled to controls: 0 for no effect and ±100 for the full control effect; nearly all actives have a fitted effect of over 35% in size)
Outline: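 Compounds in DMSO were added to RXR-alpha-UAS-bla HEK 293T cells kept in 2% charcoal-stripped serum, and incubated 16 hr at 37 C with 5% CO2. Reporter signal came from a 2 hr B/G FRET substrate step.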

[9] = qHTS assay to identify small molecule agonists of the retinoic acid receptor (RAR) signaling pathway (AID 1159553); also: % is scaled to controls: 0 for no effect and ±100 for the full control effect
Outline: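 Quantitative high-throughput format: the Tox21 10K library was tested on C3RL4 RARE-luciferase cells for 6 hr at 37 C and 5% CO2, with luminescence measured after a 30 min room-temperature reagent step.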

[10] = qHTS assay to identify small molecule antagonists of the estrogen related receptor (ERR) signaling pathway from Tox21 library - cell viability counter screen (AID 1224834); also: % is scaled to controls: 0 for no effect and ±100 for the full control effect; nearly all actives have a fitted effect of over 30% in size
Outline: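 Compounds in DMSO were pinned onto ERR cells that had been incubated for 6 h, and the plates were held at 37 C for 17.5 h. CellTiter-Fluor reagent was then added and fluorescence was measured after 30 min.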

[11] = qHTS assay to identify small molecule agonists of the RXR signaling pathway - cell viability counter screen (AID 1159529); also: series mostly up to about 77 µM; % is scaled to controls: 0 for no effect and ±100 for the full control effect; nearly all actives have a fitted effect of over 50% in size
Outline: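 Counter screen: CellTiter-Glo luminescence. Cells: RXR-alpha-UAS-bla HEK 293T. Medium: 2% charcoal-stripped FBS. Treatment: 16 h, 37 C. Reagent incubation: 30 min, RT.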

[12] = qHTS assay to identify small molecule antagonists of the retinoid acid receptor (RAR) signaling pathway - cell viability counter screen (AID 1159551); also: % is scaled to controls: 0 for no effect and ±100 for the full control effect; nearly all actives have a fitted effect of over 35% in size
Outline: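 ATP-based viability, C3RL4 cells, 6 h at 37 C with 1 uM final retinol co-added after compound; luminescence read 30 min post CellTiter-Glo, RT.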

[13] = qHTS assay to identify small molecule antagonists of the retinoid-related orphan receptor gamma (ROR-gamma) signaling pathway - cell viability counter screen (AID 1159520)
Outline: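 Cytotoxicity was read from cellular ATP (CellTiter-Glo luminescence) after 16 hr at 37 C with 1 uM doxycycline induction. The inducer was added 2 hr after compound transfer to Tet-on ROR gamma CHO cells.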

[14] = qHTS assay to identify small molecule antagonists of the estrogen related receptor (ERR) signaling pathway - cell viability counter screen (AID 1224818);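 also: series mostly up to about 46 µM; viability measured after 17.5 h of compound exposure; % is scaled to controls: 0 for no effect and ±100 for the full control effect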
Outline: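 Quantitative high-throughput viability counter screen in ERR cells. Compounds (DMSO) incubated 17.5 h at 37 C; read-out was CellTiter-Fluor fluorescence.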

[15] = qHTS assay to identify small molecule antagonists of the estrogen related receptor signaling pathway with the pleiotropic PPARgamma coactivator (PGC) cell viability counter screen (AID 1224822)
Outline: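 Cytotoxicity in the PGC/ERR cell line is assessed with CellTiter-Fluor, read as fluorescence intensity 30 min after reagent addition, following 17.5 h compound treatment at 37 C.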

[16] = qHTS assay to identify small molecule antagonists of the retinoic acid receptor (RAR) signaling pathway (AID 1159552)
Outline: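 Antagonism of retinol-induced RARE reporter activity was measured in C3RL4 cells. Exposure to compounds and 1 uM final retinol lasted 6 hr at 37 C, with luminescence as endpoint.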

Retinoic acid receptor RXR-alpha (Homo sapiens), sequence (P19793 whole entry, looked up): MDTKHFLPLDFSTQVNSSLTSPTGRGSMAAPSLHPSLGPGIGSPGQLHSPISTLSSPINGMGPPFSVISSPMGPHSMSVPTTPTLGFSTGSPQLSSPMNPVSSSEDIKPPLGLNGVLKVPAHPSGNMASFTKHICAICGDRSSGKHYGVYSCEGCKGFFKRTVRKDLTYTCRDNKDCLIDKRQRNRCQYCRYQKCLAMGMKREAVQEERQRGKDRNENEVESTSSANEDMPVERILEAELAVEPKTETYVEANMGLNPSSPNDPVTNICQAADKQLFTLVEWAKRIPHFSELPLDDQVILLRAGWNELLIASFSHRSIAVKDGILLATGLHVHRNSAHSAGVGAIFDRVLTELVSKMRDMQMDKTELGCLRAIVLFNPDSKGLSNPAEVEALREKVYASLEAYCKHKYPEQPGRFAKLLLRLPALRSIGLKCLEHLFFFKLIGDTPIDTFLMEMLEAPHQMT

O=S(=O)(O)c1cccc2c(S(=O)(=O)O)cccc12
inactive: outcome [1] | outcome [2] | outcome [3] | outcome [4] | Potency [5] | outcome [6] | outcome [7] | Potency [8] | Potency [9] | Potency [10]

C[N+](C)(CCOc1ccccc1)Cc1cccs1
inactive: outcome [1] | outcome [2] | outcome [3] | outcome [4] | Potency [5] | outcome [6] | outcome [7] | Potency [8] | Potency [11] | Potency [10]

NC(=O)N[C@@H](CCC(=O)O)C(=O)O
inactive: outcome [1] | outcome [2] | outcome [3] | outcome [4] | Potency [5] | outcome [6] | outcome [7] | Potency [11] | outcome [12] | Potency [10]

[Ca+2]
inactive: outcome [2] | outcome [3] | outcome [4] | Potency [5] | outcome [6] | outcome [7] | Potency [8] | Potency [11] | outcome [12] | Potency [9]

CCCc1nn(C)c2c(=O)[nH]c(-c3cc(S(=O)(=O)N4CCN(C)CC4)ccc3OCC)nc12
inactive: outcome [2] | outcome [3] | outcome [4] | outcome [13] | Potency [5] | outcome [6] | outcome [7] | outcome [12] | Potency [9] | outcome [14] | outcome [15] | Potency [10]

C[C@@H]1C[C@H]2[C@@H]3C[C@H](F)C4=CC(=O)C(Cl)=C[C@]4(C)[C@@]3(F)[C@@H](O)C[C@]2(C)[C@@]1(O)C(=O)CO
inactive: outcome [1] | outcome [2] | outcome [3] | outcome [4] | outcome [13] | Potency [5] | outcome [6] | outcome [7] | outcome [12] | Potency [10]

CCOC(=O)C1=NOC(c2ccccc2)(c2ccccc2)C1
inactive: outcome [1] | outcome [2] | outcome [4] | outcome [13] | Potency [5] | outcome [6] | outcome [7] | Potency [8] | Potency [11] | Potency [16] | Potency [9] | Potency [10]

CCC(C)(CCCC(C)C)OC(C)=O (stereo unspecified)
inactive: outcome [1] | outcome [2] | outcome [4] | outcome [13] | Potency [5] | outcome [6] | outcome [7] | Potency [8] | Potency [11] | outcome [12] | Potency [10]

CC(C)(C#N)Nc1nc(Cl)nc(NC2CC2)n1
inactive: outcome [1] | outcome [2] | outcome [4] | outcome [13] | Potency [5] | outcome [6] | outcome [7] | Potency [8] | outcome [12] | Potency [10]

Cc1onc(-c2c(Cl)cccc2Cl)c1C(=O)Cl
inactive: outcome [1] | outcome [2] | outcome [4] | outcome [13] | Potency [5] | outcome [6] | outcome [7] | Potency [11] | outcome [12] | Potency [10]

CCCCCCCCCCOc1cc2c(=O)c(C(=O)OCC)c[nH]c2cc1OCC
inactive: viability change, negative = cytotoxic [1] -0.675% [at 6.95 µM] | activity, negative = cytotoxic [2] 6.37% [at 6.95 µM] | activity change, negative = cytotoxicity [4] -7.49% [at 6.95 µM] | activity, negative = cytotoxicity [13] 2.58% [at 8.39 µM] | activity change, negative = inhibition [5] 36.6% [at 8.39 µM] | viability change, negative = cytotoxic [6] 15.6% [at 6.97 µM] | activation [7] 9.42% [at 6.97 µM] | activation [8] -0.304% [at 6.98 µM] | activity change, negative = cytotoxicity [11] -0.18% [at 6.97 µM] | activity change, negative = cytotoxicity [12] 1.07% [at 8.39 µM] | viability change, negative = cytotoxic [10] 3.47% [at 8.39 µM]
